In PubChem BioAssay (Tox21) one finds Potency data, which are given here for 40 compounds.

Several values for one entry are separate records, joined by “and”; a condition that tells them apart may be missing. Equal values may be shown once. Records with an inconclusive call do not appear. Where a call stands in place of a potency, no number is given. The source holds several records for some structures; these can differ, active in one and inactive in another. Activity calls are given as the source filed them. Calls come from the whole dose curve; as a rule, active = well fitted cell-killing curve with a large enough effect in the repeat runs; inconclusive = weak or mixed curves; inactive = flat fitted curve, though single readings scatter.
Potency is the fitted concentration of half-maximal effect.

A short description of this assay: qHTS RealTime-Glo MT Cell Viability Assay in HepG2 cells - 32 hour (AID 1224877). Note: nearly all actives have a fitted effect of over 55% in size. The note with it: RealTime-Glo luminescence; series mostly up to 76.8 µM. From the text: U.S. Tox21 Program National Center for Advancing Translational Sciences [NCATS] NIH Chemical Genomics Center [NCGC] U.S. Environmental Protection Agency [EPA] National Institutes of Environmental Health Sciences [NIEHS] National Toxicology Program [NTP] U.S. Food and Drug Administration [FDA] Tox21 Assay Overview: Measure of cell viability is critical in the cell-base assay. Analysis of cell viability is necessary for the characterization of cell responses to cytotoxic drugs and environmental stress. A RealTime-Glo MT Cell Viability Assay to monitor cell viability in real time of continues cell culture during 40 hours of compound treatment was used to screen Tox21 10K library compounds in HepG2 cells. The RealTime-Glo MT Cell Viability Assay is a nonlytic, homogeneous, bioluminescent method to measure cell viability in real time using a simple, plate-based method. The assay involves adding NanoLuc luciferase and a cell-permeant prosubstrate to cells in culture. Viable cells reduce the proprietary prosubstrate to generate a substrate for NanoLuc luciferase. This substrate diffuses from cells into the surrounding culture medium, where it is rapidly used by the NanoLuc Enzyme to produce a luminescent signal. The signal correlates with the number of viable cells, making the assay well suited for cytotoxicity studies.
Tox21 Assay Protocol Summary: The mixture of HepG2 cell suspension and reagents were dispensed at 600cells/6 ul/well in 1536-well tissue culture treated black solid bottom plates using a Multidrop dispenser. After the assay plates were incubated at a 37 C/5% CO2 incubator for 5 hours, 23 nL of compounds dissolved in DMSO, positive and negative controls was transferred to the assay plate by a pintool work station. The plates were incubated at 37 C for 40 hours. The luminescence intensity were measured at 0h, 8h, 16h, 24h, 32h and 40h time points using ViewLux plate reader during compound treatment.
(qHTS replaces the single test concentration by a dilution series.)
Consider `CNC(=O)O/N=C(\C)C(C)S(C)(=O)=O` (stereo not given), for which the Potency entry is “inactive”. As to `CC1CN1` (stereo not given), the Potency entry was “inactive”.

Consider `CN1C2CCC(C)(C)C1CC(OC(=O)C(O)(c1cccs1)c1cccs1)C2` (stereo not given), for which the Potency result is “inactive”. In the case of `ClC1=C(Cl)[C@]2(Cl)[C@@H]3[C@H]4C[C@H]([C@@H]5O[C@H]45)[C@@H]3[C@@]1(Cl)C2(Cl)Cl`, the Potency entry was “inactive”.

With `ClCBr`, the Potency entry was “inactive”. Regarding `CC(C)=CC1C(C(=O)OC(C#N)c2cccc(Oc3ccccc3)c2)C1(C)C` (stereo not given), the Potency entry was “inactive”. With `CNC(=O)CSP(=O)(OC)OC` the entry was “inactive”; with `CC(=O)C(Cl)C(=O)N(C)C` (stereo not given), “inactive”; with `O=C1C2(Cl)C3(Cl)C4(Cl)C(Cl)(Cl)C5(Cl)C3(Cl)C1(Cl)C5(Cl)C24Cl` (stereo not given), 48.2 µM (active) and 46.9 µM (active).

On to `C[C@H]1[C@H](c2ccc(Cl)cc2)SC(=O)N1C(=O)NC1CCCCC1`, for which the Potency result was “inactive”. With `Oc1ccc2[nH]cc(CCCCN3CC=C(c4ccccc4)CC3)c2c1` the entry was “inactive”.

For `CCN(CC)CCN1C(=O)CN=C(c2ccccc2F)c2cc(Cl)ccc21`, the Potency entry is “inactive”. As for `CCCCn1cc[n+](C)c1.[Cl][Fe-]([Cl])([Cl])[Cl]`, the Potency result was “inactive”. With `O=[N+]([O-])[O-].[Tl+]` the entry was “inactive”. With `O=S1OCC2C(CO1)C1(Cl)C(Cl)=C(Cl)C2(Cl)C1(Cl)Cl` (stereo not given) the entry was “inactive and 54.9 µM (active)”; with `O=C(NC(=O)c1c(F)cccc1F)Nc1ccc(Oc2ccc(C(F)(F)F)cc2Cl)cc1F`, “inactive”; with `O=[N+]([O-])c1cccc2cccc([N+](=O)[O-])c12`, “inactive”.

Take `CN(C)CCc1c[nH]c2ccccc12`: the Potency result was “inactive”.

Take `CSC(=O)c1c(C(F)F)nc(C(F)(F)F)c(C(=O)SC)c1CC(C)C`: the Potency entry is “inactive”. With `Cc1c([N+](=O)[O-])c(C)c([N+](=O)[O-])c(C(C)(C)C)c1[N+](=O)[O-]` the entry was “inactive”; with `COc1nc(C)nc(NC(=O)NS(=O)(=O)c2ccccc2Cl)n1`, “inactive”. Take `Oc1ccc(Cl)c(Cl)c1`: the Potency result was “inactive”. As for `O=[N+]([O-])c1cc(C(F)(F)F)c(Cl)c([N+](=O)[O-])c1Nc1ncc(C(F)(F)F)cc1Cl`, the figure is 17.4 µM (active); as for `CC(Cl)CCl` (stereo not given), “inactive”. For the compound `Nc1nc(N)nc(Cl)n1`, the Potency result was “inactive”. `Nc1ccc(Cl)cc1C(=O)c1ccccc1F`: the Potency result is “inactive”.

With `O=C1C[C@@H]2OCC=C3CN4CC[C@]56c7ccccc7N1[C@H]5[C@H]2[C@H]3C[C@H]46`, the Potency entry was “inactive”. As for `ClC1(Cl)C2(Cl)C3(Cl)C4(Cl)C(Cl)(Cl)C5(Cl)C3(Cl)C1(Cl)C5(Cl)C24Cl` (stereo not given), the entry is “inactive”; as for `CCC(OC(C)=O)C(CC(C)NC)(c1ccccc1)c1ccccc1` (stereo not given), 62.2 µM (active); as for `COc1ccc2[nH]cc(CCN(C(C)C)C(C)C)c2c1`, “inactive”. With `CC(Cc1ccccc1)N(C)Cc1ccco1` (stereo not given) the entry was “inactive”; with `COc1ccc2c(c1OC)C(=O)O[C@@H]2[C@H]1c2cc3c(cc2CCN1C)OCO3`, “inactive”; with `CC(Cc1ccc2c(c1)OCO2)NO` (stereo not given), “inactive”. Turning to `CCCCN(CCCC)C(=S)[S-].CCCCN(CCCC)C(=S)[S-].[Ni+2]`, the Potency result was “inactive”. With `CCn1cc[n+](C)c1` (tested in a mixture with another compound) the entry was “inactive”. As for `CC(Cc1ccc(O)cc1)NCC(O)c1cc(O)cc(O)c1` (stereo not given), the entry is “inactive”. As to `O=c1[nH]c(Cl)c(Cl)cc1Cl`, the Potency result was “inactive”. As for `N#Cc1sc2c(=O)c3ccccc3c(=O)c=2sc1C#N`, the figure is 11 µM (active); as for `C=CCOC(=O)c1ccccc1N`, “inactive”. Take `CCCCON=O`: the Potency entry was “inactive”.
